This is an account of results in PubChem BioAssay (NCATS).

SMILES strings stand for the structures. Inconclusive results are not listed. Activity calls are given as the source filed them. The call rests on the fitted dose curve; in most records, active means well fitted curve in the direction sought with a large enough effect; inconclusive means small, poorly fitted or top-dose-only effect, or another doubt; inactive means no such curve, though single readings can be large; an effect the other way counts as inactive or inconclusive.

Assay [1] has as its target Calcium and integrin-binding protein 1 (Homo sapiens) (UniProt Q99828). The assay can be described thus: Primary qHTS for Identification of Calcium Integrin Binding Protein 1 (CIB1) Competitor (AID 1508620).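 Further: GST tagged CIB1 binding a fluorescein labelled alphaIIb integrin peptide tracer; top concentration of the series differs between compounds.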 The settings on record: CIB1-GST / FITC-alphaIIb peptide fluorescence polarization; series mostly up to 57.7 µM. In a few lines:
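Fluorescence polarization competition: GST-tagged CIB1 (1 uM final) preincubated with compound 15 min at room temperature, then FITC-labelled alphaIIb peptide (100 nM final) added. After 15 min at room temperature, polarization read at Ex 480/Em 540.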
Background: qHTS replaces the single test concentration by a dilution series.

The nature of assay [2]: Primary qHTS for inhibitors of nuclear receptor binding SET domain protein 2 (NSD2) in an isogenic RCH-ACV NSD2 p.E1099K mutant (9B) (AID 1645876). Further: nearly all actives have a fitted effect of over 70% in size. Further: potency means the concentration at half of the fitted maximal effect. The settings on record: RCH-ACV NSD2 E1099K (9B) viability, CellTiter-Glo, 72 h; series mostly up to 44.9 µM.
A short description of assay [3]: Primary qHTS for inhibitors of nuclear receptor binding SET domain protein 2 (NSD2) in an RCH-ACV wild type WT cells (2C) (AID 1645877). Further: nearly all actives have a fitted effect of over 70% in size. Further: potency means the concentration at half of the fitted maximal effect. As to conditions: RCH-ACV (leukaemia line) NSD2 WT (2C) viability, CellTiter-Glo, 72 h; series mostly up to 44.9 µM.

Sequence of Calcium and integrin-binding protein 1 (Homo sapiens) (Q99828 whole entry, looked up): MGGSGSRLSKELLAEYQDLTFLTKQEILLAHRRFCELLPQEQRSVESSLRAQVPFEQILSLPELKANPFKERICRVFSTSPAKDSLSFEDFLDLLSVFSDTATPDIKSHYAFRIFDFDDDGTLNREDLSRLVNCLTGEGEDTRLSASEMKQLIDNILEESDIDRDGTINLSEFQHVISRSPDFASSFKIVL

Consider `CC1(C)CC2C(O)C3=C(CC(C)(O)C2C1)C(=O)OC3` (stereo not drawn), for which the Potency result in assay [1], in assay [2] and in assay [3] was “inactive” throughout.
Turning to `CC(C)C1NC(=O)C2CCCN2C1=O` (stereo not drawn), the Potency result in assay [1], in assay [2] and in assay [3] was “inactive” each time.
As to `CC1CC2OCC3(O)CCC(O)C(C14CC(c1ccoc1)OC4=O)C23CO` (stereo not drawn), the Potency entry in assay [1], in assay [2] and in assay [3] was “inactive” throughout.
Consider `CC1=CC[C@@]2(C)CC[C@@](O)(C(C)C)[C@@H]2[C@@H](O)C1`, for which the Potency entry in assay [1], in assay [2] and in assay [3] was “inactive” each time.
`CC1C2=CC(=O)OC2(O)CC2C1CCC1C(C)(C)CCC(O)C21C` (stereo not drawn): the Potency entry in assay [1] was “inactive”. In addition, the Potency in assay [2] is 14.2 µM (active); in assay [3], 8.98 µM (active).
Regarding `C=C1C(O)C(O)C2(CC3C(C)=CCC4C(C)(C(=O)O)CCCC34C)OC2C1O` (stereo not drawn), the Potency result in assay [1], in assay [2] and in assay [3] was “inactive” throughout.
Turning to `CC(C)[C@@H](C(=O)O)N1Cc2c(cc(O)c3c2O[C@]2(C3)[C@H](C)CCC3C(C)(C)[C@H](O)[C@H](O)C[C@@]32C)C1=O` (stereo partly drawn), the Potency result in assay [1], in assay [2] and in assay [3] was “inactive” each time.
In the case of `C[C@@H]1CC[C@]2(C(=O)O[C@@H]3O[C@H](CO[C@@H]4O[C@H](CO)[C@@H](O[C@@H]5O[C@@H](C)[C@H](O)[C@@H](O)[C@H]5O)[C@H](O)[C@H]4O)[C@@H](O)[C@H](O)[C@H]3O)CC[C@]3(C)C(=CCC4[C@@]5(C)C[C@@H](O)[C@H](O)[C@@](C)(CO)C5CC[C@]43C)C2[C@H]1C` (stereo partly drawn), in assay [1], the Potency result is “inactive”. The outcome in assay [2] and in assay [3] was “inactive [at 9.23 µM]” each time.
For the compound `C/C(CO)=C1/CCC23COC(C2)C(O)(C(=O)O)CCC13` (stereo not drawn), the Potency result in assay [1], in assay [2] and in assay [3] was “inactive” each time.
With `OC[C@H]1O[C@@H](OCc2ccccc2)[C@H](O)[C@@H](O)[C@@H]1O`, the Potency result in assay [1], in assay [2] and in assay [3] was “inactive” each time.
For the compound `C[C@@H]1O[C@@H](O[C@H]2[C@@H]3C=CO[C@@H](O[C@@H]4O[C@H](CO)[C@@H](O)[C@H](O)[C@H]4O)[C@@H]3[C@@]3(CO)O[C@@H]23)[C@H](O)[C@H](OC(=O)/C=C/c2ccc(O)c(O)c2)[C@H]1O`, the Potency entry in assay [1], in assay [2] and in assay [3] was “inactive” each time.
Regarding `C[C@@H]1O[C@@H](O[C@H]2[C@H](O[C@H]3[C@H](O[C@H]4CC[C@@]5(C)C(CC[C@]6(C)C5CC=C5[C@@H]7CC(C)(C)C[C@@H](O)[C@]7(C)CC[C@]56C)C4(C)C)O[C@H](C(=O)O)[C@@H](O)[C@@H]3O)O[C@H](C(=O)O)[C@H](O)[C@@H]2O)[C@H](O)[C@H](O)[C@H]1O` (stereo partly drawn), in assay [1], the Potency entry was “inactive”. Further, the outcome in assay [2] and in assay [3] was “inactive [at 9.23 µM]” each time.
In the case of `C=CCC1=C[C@]2(OC)[C@H](C)[C@@H](c3ccc(OC)c(OC)c3)O[C@]2(OC)CC1=O`, the Potency entry in assay [1], in assay [2] and in assay [3] was “inactive” in each case.
Turning to `CN1CCN(C(=O)c2cc3cc(Cl)ccc3[nH]2)CC1`, the Potency result in assay [1], in assay [2] and in assay [3] was “inactive” throughout.
For the compound `COC(=O)C1=COC(OC2OC(CO)C(O)C(O)C2O)C2C(COC(=O)/C=C/c3ccc(O)c(O)c3)C(O)C(O)C12` (stereo not drawn), the Potency result in assay [1], in assay [2] and in assay [3] was “inactive” each time.
In the case of `CCC12CCCN3CCc4c(n(c5ccccc45)C(O)C1)C32` (stereo not drawn), the Potency entry in assay [1], in assay [2] and in assay [3] was “inactive” throughout.
For the compound `O=C(O)c1ccc(NC(=O)[C@H](CC2CCCC2)n2cnc(C(F)(F)F)c2)nc1`, the Potency entry in assay [1], in assay [2] and in assay [3] was “inactive” each time.
For `CC1CC=C2C1CC1(O)C(=O)CC2(C)C1(C)CO` (stereo not drawn), the Potency entry in assay [1], in assay [2] and in assay [3] was “inactive” each time.
On to `COc1ccc(OC2OC(CO[C@@H]3O[C@@H](C)[C@H](O)[C@@H](O)[C@H]3O)C(O)C(O)C2O)cc1OC` (stereo partly drawn), for which the Potency result in assay [1], in assay [2] and in assay [3] was “inactive” throughout.
Consider `C=C(COC(=O)C(C)C)C1Oc2cc(C(C)=O)ccc2C1OC(=O)C(C)C` (stereo not drawn), for which the Potency entry in assay [1], in assay [2] and in assay [3] was “inactive” each time.
For the compound `Cc1ncc([N+](=O)[O-])n1C[C@H](O)CN1CCOCC1`, the Potency result in assay [1], in assay [2] and in assay [3] was “inactive” each time.
`O=C(OC[C@H]1O[C@@H](Oc2ccccc2CO)[C@H](O)[C@@H](O)[C@@H]1O)c1ccccc1`: the Potency entry in assay [1], in assay [2] and in assay [3] was “inactive” throughout.
`O=C(OC[C@H]1O[C@H](O[C@]2(CO)O[C@H](CO)[C@@H](O)[C@@H]2O)[C@H](O)[C@@H](O)[C@@H]1O)c1ccc(O)cc1`: the Potency result in assay [1], in assay [2] and in assay [3] was “inactive” throughout.
In the case of `COC(=O)C1=CO[C@@H](O[C@@H]2O[C@H](CO)[C@@H](O)[C@H](O)[C@H]2O)[C@@H]2[C@@H](CO)[C@@H](O)C(O)[C@H]12` (stereo partly drawn), the Potency result in assay [1], in assay [2] and in assay [3] was “inactive” in each case.
On to `O=C(C1OC1/C=C/c1ccc2c(c1)OCO2)N1CCCCC1` (stereo not drawn), for which the Potency entry in assay [1], in assay [2] and in assay [3] was “inactive” throughout.
Turning to `COc1cc(O[C@@H]2O[C@H](CO[C@H]3OC[C@](O)(CO)[C@H]3O)[C@@H](O)[C@H](O)[C@H]2O)cc(OC)c1O`, the Potency entry in assay [1], in assay [2] and in assay [3] was “inactive” throughout.
